Source: PubChem BioAssay
Lassa entry inh: inhibitors of Lassa virus binding or cell entry. Lassa virus pseudotype entry inhibition, cell reporter. Potency, µM (series often up to 37.9 µM), most hits filed as inhibitors. actives 1.2% (n = 300,000). AID 540256; calls by dose curve; tested in HEK293 cells; further: nearly all actives have a fitted effect of over 50% in size
Marburg entry inh: inhibitors of Marburg virus binding or cell entry; actives 1.8% (n = 300,000); AID 540276; Potency, µM (highest dose often 37.8 µM), usual class: inhibitors; Marburg virus pseudotyped entry inhibition, cell reporter; calls by dose curve; tested in HEK293 cells
FMDV antiviral: antivirals against foot and mouth disease virus; FMDV antiviral cell-based qHTS; Potency, µM (top dose mostly 57.9 µM), most hits filed as inhibitors; actives 1.2% (n = 410,000); calls by dose curve; tested in HEK293T cells; further: read-out not given here; nearly all actives have a fitted effect of over 45% in size
HCMV antiviral: human cytomegalovirus inhibition; actives 4.5% (n = 410,000); activity change, negative = inhibition, % at 57.5 µM; HFF cells, HCMV-luciferase reporter, 72 h; stronger effect = lower value; in the data active means activity change below about -60%; inconclusive means no clear call, values can overlap the other calls; inactive means above about -39%
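Two compound doses tested in HFFs infected with HCMV-luciferase, MOI 1 PFU/cell, 72 h at 37C. Lysate luminescence read with OneGlo; data normalized against buffer-only and 10uM Salinomycin inhibitor controls.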
HCV inh: inhibitors of hepatitis C virus infection | Huh7.5.1 HCVcc-Cre infection, luciferase reporter, 44 h | Potency, µM (titrated, usually from 41.8 µM), usual class: inhibitors | actives 3.4% (n = 340,000); active means well fitted inhibition curve with a large enough effect; inconclusive means small, poorly fitted or top-dose-only effect, or another doubt; inactive means no such curve, though single readings can be large or run the other way
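Antiviral activity was scored by luciferase reporter output from cells infected with HCVcc-Cre (~0.5 moi) in presence of compound, 44 h infection period, cells seeded 1,000/well 4 h prior.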
Each line names hits and unclear results; the compound was inactive in the other large screens; ! = not active in a repeat. Hits are enriched below; roughly 7.9% of the tested compounds scored in any of these assays.

Cc1cc(NC(=O)CSCC(=O)Nc2ccccc2OC(F)F)no1	none
O=c1c(-c2cc(F)cc(F)c2)nc2cnc(N3CCOCC3)nc2n1C1CC1	none (no result: Lassa entry inh, Marburg entry inh, HCMV antiviral, HCV inh)
CCN1C(=O)Cc2cc(S(=O)(=O)N3CCOCC3)ccc21	none
Cc1cc(C(=O)Nc2nc3c(s2)CCCC3)cs1	Lassa entry inh inconclusive, Marburg entry inh inconclusive, HCV inh 13µM
Nc1nc(CCl)nc(Nc2ccc3ccccc3c2)n1	Lassa entry inh 4µM, Marburg entry inh inconclusive, HCMV antiviral -93, HCV inh 0.89µM
CCN(CC)C(=O)Cn1c(=O)c2ccccc2n2c(=S)sc(-c3cccc(C)c3)c12	HCV inh 0.56µM
CCOc1cc(Br)c(C=O)cc1OCC	HCMV antiviral -92
CC(=O)OC[C@H]1O[C@H](C#Cc2ccccc2)C=C[C@H]1O	none (no result: Lassa entry inh, FMDV antiviral, HCMV antiviral, HCV inh)
Cc1cc(NC(=O)c2cccc(COc3ccc(Br)cc3)c2)no1	Lassa entry inh 13µM, Marburg entry inh 7.3µM, HCV inh inconclusive
CCCc1ccc(-c2cc(C(=O)NCCc3ccc(S(N)(=O)=O)cc3)c3ccccc3n2)cc1	HCV inh inconclusive
COc1cccc(NC(=O)C2CCCN(c3ncnc4onc(-c5ccc(F)cc5)c34)C2)c1 (configuration not stated)	none (no result: Marburg entry inh, HCV inh)
Cn1cc(S(=O)(=O)N2CCCCCC2)cc1C(=O)N1CCN(c2cccc(Cl)c2)CC1	none (no result: Marburg entry inh, HCV inh)
CSC[C@H]1CN(c2ccc(Br)cc2)C(=O)[C@H]1CC(=O)Nc1ccccc1	none (no result: Marburg entry inh, FMDV antiviral, HCMV antiviral, HCV inh)
Cc1sc2ncnc(NCC(C)(C)N3CCOCC3)c2c1C	Lassa entry inh inconclusive, Marburg entry inh inconclusive, HCV inh 5.6µM
CCC1CCCCN1S(=O)(=O)c1ccc(NC(=O)c2cccs2)cc1 (configuration not stated)	Lassa entry inh 5.2µM, HCV inh inconclusive
Cc1nn(C(C)(C)C)c(OC(=O)c2cccs2)c1S(=O)(=O)c1ccccc1	Lassa entry inh 11µM, Marburg entry inh inconclusive, FMDV antiviral inconclusive, HCV inh inconclusive
O=C1N=C(N2CCOCC2)S/C1=C/c1ccc(-c2ccc(F)cc2)o1	Lassa entry inh inconclusive, Marburg entry inh 2.5µM, HCV inh inconclusive
O=C(/C=C/[C@H]1O[C@@H](n2ccc(=O)[nH]c2=O)[C@H](O)[C@@H]1O)NC1CCN(Cc2ccccc2)C1 (some centres not stated)	none (no result: Lassa entry inh, Marburg entry inh, HCV inh)
CCOC(=O)c1ccc(N2C(=O)c3n[nH]c(-c4cccs4)c3C2c2ccc(C(C)C)cc2)cc1 (configuration not stated)	Marburg entry inh inconclusive, FMDV antiviral inconclusive, HCMV antiviral -106 (no result: HCV inh)
COCC(=O)Oc1c(S(=O)(=O)c2ccc(C)cc2)c(C)nn1C(C)(C)C	HCMV antiviral -71
COc1cc(Br)c(/C=C/c2ccc3cccc(O)c3n2)cc1OC	HCMV antiviral -87, HCV inh 10µM (no result: Lassa entry inh, Marburg entry inh)
C=CCOc1ccccc1/C=N/NC(=O)c1ccc(Cl)cc1Cl	Marburg entry inh inconclusive
Cc1cccc(C(=O)Nc2nc3c(s2)CCCC3)c1	Lassa entry inh inconclusive, Marburg entry inh inconclusive (no result: HCV inh)
Cn1c(-c2cccnc2)cc2c(Nc3cccc(C(F)(F)F)c3)nccc21	none (no result: Lassa entry inh, Marburg entry inh, FMDV antiviral, HCV inh)
C[C@H](CO)N1C[C@H](C)[C@@H](CN(C)S(=O)(=O)c2ccc(F)cc2)Oc2ccc(NC(=O)Nc3ccc(C(F)(F)F)cc3)cc2C1=O	FMDV antiviral inconclusive, HCV inh 32µM (no result: Lassa entry inh, Marburg entry inh)
Cc1nc(C(F)(F)F)c(C(=O)N/N=C(\N)c2ccccn2)s1	Lassa entry inh inconclusive, Marburg entry inh inconclusive, HCV inh 13µM
CCOc1ccc(NC(=O)CC2C(=O)N(c3ccccc3)C(=O)N2CCc2cccs2)cc1 (configuration not stated)	Lassa entry inh inconclusive, Marburg entry inh inconclusive
COc1ccccc1CNC(=O)CCC1N=C2c3ccccc3N=C(SCC(N)=O)N2C1=O (configuration not stated)	none (no result: Marburg entry inh, HCV inh)
CCc1ccc(-n2c(SCc3ccccc3Cl)nc3[nH]ncc3c2=O)cc1	FMDV antiviral inconclusive, HCMV antiviral -105 (no result: Marburg entry inh, HCV inh)
CCOc1cc(/C=N/NC(=O)CNc2cccc(C)c2)ccc1OC(=O)c1ccccc1	Lassa entry inh 16µM
Cc1cc(/C=N/NC(=O)c2ccncc2)c(C)n1-c1ccccc1	HCV inh inconclusive
O=[N+]([O-])c1cc(Cl)c(Cl)c(Cl)c1Cl	none (no result: Lassa entry inh, Marburg entry inh)
CCOC(=O)c1c(N)sc2c(OCC)c(Br)ccc12	Marburg entry inh inconclusive, HCV inh 10µM (no result: FMDV antiviral)
CCCCN1CC(COCc2ccccc2)Oc2cccc(Oc3ccc(SC)c(C)c3)c2S1(=O)=O (configuration not stated)	HCMV antiviral -80.0 (no result: Lassa entry inh, Marburg entry inh, FMDV antiviral, HCV inh)
CCn1cc(CN2CCC(Oc3ccc(C(=O)N4CCCCC4)cc3)CC2)cn1	none
Cc1ccc(C(=O)NNC(=O)CCCCC(=O)NNC(=O)c2ccc(C)cc2)cc1	none
CCCN1C(=O)C(O)(CC(=O)c2ccc(C(C)C)cc2)c2ccccc21 (configuration not stated)	none (no result: HCV inh)
CCSc1nnc(NC(=O)C(C)(C(F)(F)F)C(F)(F)F)s1	Marburg entry inh inconclusive, HCMV antiviral -66, HCV inh inconclusive
Nc1c(C(=O)Nc2ccc(OC(F)(F)F)cc2)sc2nc3c(cc12)N1CCC3CC1	FMDV antiviral 25µM, HCMV antiviral -78 (no result: HCV inh)
CN1CCCN(C(=O)C2CCC(C(=O)N3CCCN(C)CC3)CC2)CC1 (configuration not stated)	none
N#CC(=C(O)CN1CCN(c2ccccc2F)CC1)c1nc(-c2ccccc2)cs1	Marburg entry inh inconclusive, HCMV antiviral -71
N#Cc1c(-c2ccco2)cc(-c2cccnc2)nc1N	Marburg entry inh inconclusive, HCV inh 11µM
NC(=O)c1ccc(N2CCCCCC2)c([N+](=O)[O-])c1	Lassa entry inh inconclusive, HCMV antiviral -60
C/C=C/c1ccc(OCCCCOc2ccccc2C(C)=O)c(OC)c1	HCMV antiviral inconclusive
Cc1cccc(N2CCN(C(=O)C3CCCN(S(=O)(=O)c4ccc(Br)s4)C3)CC2)c1C (configuration not stated)	Lassa entry inh inconclusive, Marburg entry inh inconclusive, FMDV antiviral inconclusive, HCMV antiviral -62 (no result: HCV inh)
COc1cc2c(cc1Nc1nc(Nc3ccsc3C(N)=O)c3cc[nH]c3n1)N(C(=O)CN(C)C)CCC2	Lassa entry inh 0.07µM (no result: Marburg entry inh, FMDV antiviral, HCMV antiviral, HCV inh)
Cc1ccc(CN2C(=O)c3ccccc3Sc3ccc(C(=O)NCc4ccco4)cc32)cc1	Lassa entry inh inconclusive, HCMV antiviral -66 (no result: Marburg entry inh, HCV inh)
COc1cc(/C=C/c2ccc3cccc(O)c3n2)c(Br)cc1O	HCMV antiviral -98 (no result: Lassa entry inh, Marburg entry inh, FMDV antiviral, HCV inh)
O=c1c(N2CCN(c3cccc(Cl)c3)CC2)csc2ccc(Cl)cc12	none (no result: Marburg entry inh, HCV inh)
CCC(Sc1nc2ncccc2[nH]1)C(=O)NC1CCC(C)CC1 (configuration not stated)	none (no result: Lassa entry inh, Marburg entry inh)
O=C1N=C(N2CCOCC2)S/C1=C\c1cccnc1	Marburg entry inh inconclusive, HCV inh inconclusive
O=C(NCCCCCCNC(=O)OCc1ccccc1)OCc1ccccc1	Marburg entry inh inconclusive
